This is a sample that favours compounds with a hit; in the whole collection about 11% have one here.
Ins promoter up = MIN6 insulin promoter up-regulation. z-score at 5 µM. MIN6 insulin promoter-GFP reporter, high-content imaging; stronger effect = higher value. 190,000 compounds, 0.3% hits. AID 1625;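 active means z-score above 3 at 5 µM with at least 500 cells counted in the well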
Insulin prom inh = TRM-6 insulin promoter activity inhibition; TRM-6 cells (human fetal islet line), insulin promoter-eGFP reporter, imaging; reporter expression induced with tamoxifen; inhibition, % at 2 µM; 130,000 compounds, 0.9% hits;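 active means inhibition above the mean plus 3 SD, with well images judged a real hit on visual review, cut at about 60% in these data, passing the limit was not always enough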
Autophagy mod = modulators of autophagy; MEF GFP-LC3 puncta imaging; test concentration mostly 10 µM; calls only at 10 µM (by protocol); 190,000 compounds, 0.98% hits; AID 463193;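 active means percentage of spot-positive cells more than 3 SD above its plate mean, without a fluorescence outlier flag or 80% toxicity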
WT yeast gro inh = growth inhibition of WT yeast, mitochondrial fusion screen; 190,000 compounds, 2.1% hits; inhibition, % at 10 µM; mitochondrial fusion phenotypic screen, WT strain; AID 1362; in the data active means inhibition above about 58%; tested in S. cerevisiae
L major viab = inhibitors of Leishmania major promastigote growth. 200,000 compounds, 9% hits. AID 1063. Leishmania major promastigotes, resazurin fluorescence viability. inhibition, % at 10 µM; in the data active means inhibition above about 50%;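 further: promastigotes grown with compound for 44 hours at 28 °C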
Hits are given with their value; 0 = inactive; - = no result shown; + = active, no number.

SMILES | Ins promoter up | Insulin prom inh | Autophagy mod | WT yeast gro inh | L major viab
Cc1cccc(NC(=S)N(CCN(C)C)Cc2cc3cccc(C)c3[nH]c2=O)c1 | 0 | 0 | 0 | 0 | 95.2
CCOCCn1c(SC(C)C(C)=O)nc2c1c(=O)[nH]c(=O)n2C (stereo unspecified) | 0 | - | - | - | -
Cn1ncc(Br)c1N1C(=O)CCC1=O | 0 | - | - | - | -
Cc1ccc(C(=O)/C=C\C(=O)c2ccc(C)cc2)cc1 | 0 | 0 | + | 0 | 100.5
CC1=CC(=O)C(C(C)C)=C/C1=N/OC(=O)c1cccc([N+](=O)[O-])c1 | 0 | 0 | 0 | 0 | 100.4
CC(C)(C)c1ccc(C(=S)N2CCN(c3ccccc3)CC2)cc1 | 0 | - | - | - | -
O=C(/C=C/c1cccc(Cl)c1)c1nc2ccccc2[nH]1 | 0 | - | 0 | 0 | 100.3
O=C(CCCN1C(=O)c2ccccc2C1=O)NCCCn1ccnc1 | 0 | - | 0 | 0 | 0
Cc1cc(C)n(-c2nc3ccccc3nc2N2CCC(C)CC2)n1 | 0 | 0 | 0 | 0 | 0
Cc1cc(NC(=O)c2noc3c2CCCC3)no1 | 0 | 0 | + | 0 | 0
COCC(C)NCc1cccc([N+](=O)[O-])c1 (stereo unspecified) | 0 | - | 0 | 0 | 0
COC(=O)[C@@]1(Cc2ccc(OC)cc2)[C@@H]2C(=CC(=O)[C@H]2CC(=O)C(=O)N(C)C)CN1C(=O)c1ccccc1 | 0 | 0 | 0 | 0 | 100
CC1CN(c2cc(-c3ccccc3)c3ccccc3n2)CC(C)O1 (stereo unspecified) | 0 | 0 | 0 | 76.3 | 100.0
COC(=O)C(Cc1ccccc1)NS(=O)(=O)c1ccc(F)cc1Br (stereo unspecified) | 0 | - | - | - | -
CC(C)(C)C1CCC2(CC1)NC(=S)N(c1ccccc1)N2 (stereo unspecified) | 0 | 0 | 0 | 0 | 58.4
CCc1nnc2c3cnn(-c4ccccc4)c3ncn12 | 0 | 78 | 0 | 0 | 0
Cc1cc(N2CCCC2=O)cc(C)c1S(=O)(=O)Nc1c(C)nn(C)c1C | 0 | - | 0 | 0 | 0
c1ccc(CCNc2ccccc2)cc1 | 0 | - | - | - | -
O=C(Nc1ccc(N2CCOCC2)cc1)C1CCN(S(=O)(=O)c2ccccc2F)CC1 | 0 | - | - | - | -
Nc1ncnc(Nc2ccc(F)cc2)n1 | 0 | 0 | 0 | 0 | 57
CC(C)CNC(=O)/C=C/c1cccs1 | 0 | - | 0 | 0 | 0
COc1ccc(CCNC(=O)CSc2nncs2)cc1 | 0 | 0 | 0 | 0 | 59
CC(C)CN(Cc1cc(=O)oc2cc(-c3ccccc3)c(O)cc12)CC(C)C | 0 | - | - | - | -
CCCCNC(=O)N1CCN(C/C=C/c2ccccc2)CC1 | 0 | - | 0 | 0 | 53
c1csc(C(c2nnnn2C2CCCC2)N2CCOCC2)c1 (stereo unspecified) | 0 | 0 | 0 | 0 | 0
SMILES | Ins promoter up | Insulin prom inh | Autophagy mod | WT yeast gro inh | L major viab
COc1ccc(N=c2cc(-c3ccc(O)cc3)oc3ccccc23)cc1 | - | 0 | 0 | 0 | 81
COc1ccc(CNC(=O)c2cc(-c3cc(C)cc(C)c3O)n[nH]2)cc1 | 0 | - | - | - | -
CCOc1ccccc1Nc1nnc(SCC(=O)Nc2cccc(S(=O)(=O)NC3=NCCCCC3)c2)s1 | 0 | 0 | 0 | 0 | 0
O=C(NCCN1CCN(Cc2ccccc2Cl)CC1)Nc1ccccc1 | - | 0 | 0 | 0 | 82
O=C(CN1C(=O)CC(c2ccccc2)S(=O)(=O)c2ccccc21)N1CCCC1 (stereo unspecified) | 0 | 0 | 0 | 0 | 0
NC(Cc1c[nH]c2ccccc12)C(=O)NCc1ccco1 (stereo unspecified) | 0 | - | 0 | 0 | 0
CC(C)(C)c1ccc(-c2nc(O)c(CC(=O)O)s2)cc1 | 0 | - | - | - | -
O=C(Nc1ccc2c(c1)OCO2)N1CCN(c2ncc(C(F)(F)F)cc2Cl)CC1 | 0 | 0 | 0 | 0 | 68
Cc1ccc(CSc2ncnc3c2cnn3Cc2ccccc2)cc1 | 0 | 0 | 0 | 76 | 0
CCn1c(NC(=S)Nc2ccccc2)nc2ccccc21 | 0 | 0 | 0 | 0 | 84.3
O=C(COC(=O)c1cc([N+](=O)[O-])ccc1NCCO)Nc1ccc2c(c1)OCO2 | 0 | - | 0 | 0 | 0
COc1ccccc1C1c2[nH]c3ccccc3c2CCN1Cc1ccc(NC(C)=O)s1 (stereo unspecified) | 0 | - | - | - | -
O=C(CCN1CCCCC1)N/N=C/c1ccc(Br)cc1 | 0 | 0 | 0 | 0 | 82.8
COc1ccc(-c2nn(-c3ccccc3)cc2/C=N/NC(=S)NC(C)C)cc1OC | 0 | 0 | 0 | 0 | 61
CCN(CC)c1ccc(/C=C(/C#N)C(=O)NCc2ccccc2)o1 | 0 | 0 | + | 0 | 0
